Laboratory results from ChEMBL document CHEMBL3988442, “University of Dundee, Small-Polar-MMV Screening Library” (2021).
Among all 48,000 compounds or so, about 13,000 (27%) showed an effect of 50% or more. This is one part of the list.

Each compound was assayed on Wolbachia pipientis (assay: Anti-Wolbachia Cell-Based Screen). Conditions: 5 µM.
Type: functional
Parameters: scale not given: in the data most compounds retested in dose-response had high values

SMILES	Percent Effect [%]
Cc1nc(C)n(CC2CN(Cc3cccnc3)CCO2)n1 (configuration not stated)	5.869
N#CC1(C(=O)Nc2ccc(OC(F)F)cc2)CCCC1	-4.632
CC(C)OCCCNC(=O)N(C)C(C)c1ccc(-n2cncn2)cc1 (configuration not stated)	-7.098
CCCSc1ccccc1NC(=O)N1CCC(N2CCSCC2)CC1	-2.644
CCn1cnnc1CCNCc1c[nH]nc1-c1ccc(F)cc1	-1.595
CCN(Cc1ccc(CN(C)C)cc1)C(=O)c1ccncc1O	4.477
CC(C)CN(Cc1nc2c(cnn2C)c(=O)[nH]1)C(C)C	-8.165
Cc1cc(NCCO)nc(N2CCN(C)CC2)c1C#N	2.525
Cc1cc(C)nc(Nc2cc(C)nc(C3CCN(C(=O)CO)C3)n2)n1 (configuration not stated)	114
CCc1noc(CS(=O)(=O)c2cccc(OC)c2)n1	-12.89
CNC(=O)NC(=O)CNc1cc(C(=O)OC)cc(C(F)(F)F)c1	1.326
O=C1O[C@@H]2CN(Cc3cccc(F)c3)C[C@@H]2N1CCCN1CCOCC1	11.87
Cn1ncc2c1CN(C(=O)Cc1ccccn1)CC2COCC1CC1.O=C(O)C(F)(F)F.O=C(O)C(F)(F)F (configuration not stated)	-6.419
COC(=O)c1cc2n(n1)CCN(C(=O)c1csc(CN(C)C)n1)C2	85.52
Cc1ccc(C(=O)N2CCN(CC(O)c3ccc(F)cc3)CC2)s1 (configuration not stated)	-1.791
Cc1nn(C)c(C)c1C1COCCN1c1ncnc2sccc12 (configuration not stated)	-13.78
Cc1ncsc1CCN(C)Cc1ccc(Br)o1	8.382
Cc1nnc(CN2CCCC2c2ccc3c(c2)OCCCO3)n1C (configuration not stated)	-16.28
Cn1cncc1-c1nnc([C@H]2CCN(CC(C)(C)C)C2)o1	-4.073
Cc1cc(C)nc(Nc2nccnc2C2CCCN(CCO)C2)n1 (configuration not stated)	115.9
O=C(NCCn1ccnc1)NCC(c1ccco1)N1CCCCC1 (configuration not stated)	-2.241
O=C(c1cccc(O)c1)N1CCN(Cc2nnc(C3CCC3)o2)CC1	6.828
CCC(CC)C(CNC(=O)Nc1ccc(C)cc1)N1CCOCC1 (configuration not stated)	4.516
CCC1=N[C@@]2(CC[C@@H]3CN(CC(=O)N(C)C)C[C@@H]32)C(=O)N1CC1CC1.O=C(O)C(F)(F)F	-4.089
CN(Cc1ncnn1C)C(=O)CCCn1ccc2cc(Cl)ccc21	8.375
Cc1cc(C(=O)NCc2csc(N(C)C)n2)c2ccc(C)c(C)c2n1	2.506

SMILES	Percent Effect [%]
CCNC(=O)N1CCC(NC(=O)NCCc2ccc(C)cc2C)C1 (configuration not stated)	5.947
c1ccc2[nH]c(C3CCN(Cc4nnc(C5CC5)o4)CC3)nc2c1	-0.6702
COCCn1c2c(ccc1=O)CCN(C(=O)NC1CC1)CC2	105.3
Cc1noc(C(C)C)c1C(=O)NCc1cccnc1	107.3
Cc1noc(COCC(=O)Nc2ccc(Br)c(C)n2)n1	11.2
O=c1cc(Cn2cncn2)nc2n1CCCN(CC1CC1)C2	-9.621
CCS(=O)(=O)c1ccc2oc([C@H]3CCN(Cc4ccccn4)C3)nc2c1	-4.332
O=C(N1CCCC1)C12CC(CN1Cc1nccs1)C2	-16.8
CCc1cc(=O)[nH]c(NC2CCN(S(=O)(=O)c3ccccc3)CC2)n1	74.59
O=C(Nc1cc2c(cc1Br)OCCO2)NC1CCS(=O)(=O)C1 (configuration not stated)	-24.26
COCC1c2c(cnn2C)CCN1C(=O)c1cccn1C.O=C(O)C(F)(F)F (configuration not stated)	106
O=C(c1cnccn1)N1CCCC(Cn2cc(C3CCCC3)nn2)C1 (configuration not stated)	-14.19
CC(C)C[C@@H]1N[C@H](C(=O)NC(C)C)Cc2c[nH]c3cccc1c23	-15.72
COc1ccc(-n2ccc(CNCc3cccc(OC)c3)n2)cc1	-0.2636
c1cnc2c(c1)nc1n2[C@@H](CNC2CCOCC2)COC1	-0.09884
O=C(CCN1CCCCC1c1cc2ccccc2[nH]1)N1CCOCC1 (configuration not stated)	-12.84
Cc1nnc(CN(C)C2CCN(c3cccc(-c4cscn4)c3)CC2)o1	-15.24
COc1ccc(C(=O)N(C2CC2)C2CC(=O)NC2=O)cc1 (configuration not stated)	-6.531
CCCc1cc(C(=O)N[C@H](C)[C@@H](O)c2ccc(O)cc2)n(C)n1	110
Cc1nc(C)n(CC2CCCN(Cc3cccc(C#N)c3)C2)n1 (configuration not stated)	-5.879
COCCN1CCCC2(CCN(Cc3noc(C4CCCC4)n3)C2)C1=O (configuration not stated)	5.891
Cn1cnnc1-c1cncc(NCc2cccc3c2OC(C)(C)C3)c1	-16.61
CC1N(c2cnn(C)c2)C(=O)COC12CCN(Cc1ccco1)CC2.O=C(O)C(F)(F)F (configuration not stated)	117
CCN1CCOC(CNCc2cccc(OCc3ccccn3)c2)C1 (configuration not stated)	99.3
O=C(C[S+]([O-])c1ccc(F)c(F)c1)NCc1cc(F)cc(F)c1 (configuration not stated)	-8.156
CCc1ncc(C(=O)N2CCCC(c3nccn3CCOC)C2)cn1 (configuration not stated)	-9.089

SMILES	Percent Effect [%]
CC(C)N1[C@H](Cn2cncn2)C[C@@H]2CN(Cc3cccs3)CC[C@@H]21.O=C(O)C(F)(F)F	3.978
CCN(CC)C(=O)Nc1ccc(N2CCSCC2)cc1C	-12.7
Cc1ccccc1CC(C)(C)NC(=O)c1cccc(OCC(N)=O)c1	-9.051
CC(C)Oc1ncccc1CNC(=O)c1ccco1	7.44
CCn1ccnc1CN(C)Cc1nc(CCC(C)C)no1	-3.993
CC(C)n1[nH]c(=O)c2c1NC(=O)CC2C1CCCCC1 (configuration not stated)	0.5792
CC(=O)N1CC[C@H]2OCC[C@@H](C(=O)Nc3cccnc3C)[C@H]2C1	87.27
Cc1cn[nH]c1C1COCCN1C(=O)c1ccc2c(c1)CCCC2 (configuration not stated)	108.4
Cl.O=C(C1CCCCC1)N1CCC2(CC1)CNCc1ccccc12	2.33
COC(=O)CCC(=O)N1CCC2(CN(Cc3cccc(F)c3)C2)C1	-9.48
CC(C)C(Sc1ccccc1)C(=O)N(C)Cc1nnc2n1CCC2 (configuration not stated)	14.25
O=C(NC1CC1)C1CCc2nnc(-c3cccnc3)n21 (configuration not stated)	102.7
CCc1noc(CN2CCCN(C(N)=O)CC2)n1	-3.109
CCn1nc(C)cc1C(=O)N1C[C@@H]2C[C@@H](c3nc(C)cs3)O[C@@H]2C1	100.8
CC(=O)N1CCC(c2c(CN(C)C)cnc3cc(C)nn23)CC1	74.12
Cc1nc(CN2C[C@@H]3COC[C@]3(COCC(=O)N(C)C)C2)cs1.O=C(O)C(F)(F)F	99.96
CCC(C(=O)NCc1ccncc1)N(c1ccc(F)cc1)S(C)(=O)=O (configuration not stated)	-11.09
COCc1noc(-c2ccc(N(C)Cc3nccs3)nc2)n1	22.14
NS(=O)(=O)c1ccc(NCc2ccccc2)cc1C(F)(F)F	11.93
CC(C)N1CCC(CNCc2c[nH]nc2C(C)(C)C)C1 (configuration not stated)	9.105
COc1ccc2c(c1)C1(CCN(Cc3nccs3)CC1)N(C)CC2.O=C(O)C(F)(F)F.O=C(O)C(F)(F)F	6.008
COCC1CN(C(=O)CC2Cc3ccccc3C2)Cc2c1cnn2C (configuration not stated)	-1.669
CC(=O)N1C[C@H](NS(=O)(=O)N2CCOCC2)[C@@H](c2ccc(C)o2)C1	-11.37
Cc1cc(C)n(CC2CCCN2C(=O)c2nccc3ccccc23)n1 (configuration not stated)	117.1
CC(C)c1ccsc1C(=O)N1CCCN(Cc2cscn2)CC1	10.39
CC1CN(c2cc(CNCc3cccc4c3OCCO4)ccn2)CCO1 (configuration not stated)	-31.92

SMILES	Percent Effect [%]
CN(C)CC1CSCCCN1C(=O)c1ccc(C(C)(C)C)cc1 (configuration not stated)	10.83
O=C(CN1CC(n2cccn2)C1)NCC1(c2ccccc2)CCC1	14.59
Cn1ccnc1C(NCc1csc(Br)c1)c1ccccc1 (configuration not stated)	-0.294
CCCNC(=O)NC(=O)CNC(C)(C)c1ccc2c(c1)OCCO2	109.8
O=S(=O)(c1cccnc1)N1CCN(CC(O)c2ccccc2)CC1 (configuration not stated)	2.359
Cc1cc(C)n(CC2CCCN2Cc2ncc(C(C)(C)C)o2)n1 (configuration not stated)	98.37
O=C(NCCOc1ccc(F)cc1)C1CCCN(C(=O)C2CC2)C1 (configuration not stated)	-0.9975
Cc1nccn1C1CCCN(C(=O)c2ccnc(-n3ccnc3)c2)C1 (configuration not stated)	102.3
CC(=O)NCc1ccc(C(=O)N2CCCC2c2cnn(C)c2)s1 (configuration not stated)	110.6
COc1ccc(Cc2noc(-c3ccc(NC(C)CO)nc3)n2)cc1 (configuration not stated)	5.885
COCCN(Cc1ccc(C)o1)C(=O)Nc1nnc(C(F)F)s1	-29.25
COC(=O)C(O)C1CCN(Cc2cccc(-n3cccn3)c2)CC1 (configuration not stated)	8.265
CN(Cc1ccc(CCC(C)(C)O)cc1)Cc1cccnc1	-22.62
N#CCCN1CCC(=Cc2ccccc2)CC1	4.186
Cc1cc(C)n(CC2CCCN2C(=O)c2cnc3n[nH]c(C)c3c2)n1 (configuration not stated)	152.9
Cc1ncsc1CN1C[C@@H]2COC[C@]2(C(=O)NC(C)C)C1.O=C(O)C(F)(F)F	-19.77
CCCC1SCCN1C(=O)c1ccc(-n2ncc(C#N)c2N)cc1 (configuration not stated)	-7.11
COc1ccc2c(c1)CCCN2Cc1nc2c(cnn2C)c(=O)[nH]1	-6.912
Cc1cc(C)n(-c2nc(C(=O)NCCS(=O)(=O)N3CCCCC3)cs2)n1	95.89
CCCN(CC(F)F)C(=O)CCc1c(C)nc2cc(O)nn2c1C	131.4
CCNc1cc2c(nn1)CCN(C(=O)c1ccc(CNC(C)=O)o1)C2	-5.342
Cc1ccc(C(=O)N2CCC3(CCN(Cc4ccccn4)C3=O)C2)cn1 (configuration not stated)	76.19
CC(=O)C(Cc1ccccc1)NC(=O)CSc1nccn1C1CC1 (configuration not stated)	4.235
CN(C)CC1CN(Cc2coc(-c3cccs3)n2)CCO1 (configuration not stated)	-7.744
